The nature of experiment [1]: small molecules captured by biotinylated probe aFSTL3 – biochemical, small-molecule microarray, fluorescence 635/667, stem cell growth factor project, primary screen (AID 1064).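 Note: measures binding of the biotinylated anti-FSTL3 antibody to printed compounds.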 The settings on record: higher = more signal.
Experiment [2] is described as follows: binders from COS7 lysate, DM2A8 probe, primary screen, torsin A project, cell lysate, small-molecule microarray, fluorescence 635/667 (AID 1065). The settings on record: higher = more signal, COS7 lysate expressing mutant human TOR1A.
The nature of experiment [3]: small molecules captured by biotinylated probe aFGF2 – biochemical, small-molecule microarray, fluorescence 635/667, stem cell growth factor project, primary screen (AID 1067).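 Note: measures binding of biotinylated aFGF2 protein to printed compounds on slides; z-score merges feature fluorescence and signal-to-noise across triplicate slides.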 The settings on record: higher = more signal.
Experiment [4] in a line: small molecules captured by biotinylated probe aFGF10 – biochemical, small-molecule microarray, fluorescence 635/667, stem cell growth factor project, primary screen (AID 1071).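 Note: score merges 667 nm spot intensity and signal to noise from triplicate slides.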 The settings on record: higher = more signal.
Experiment [5] has as its target Neurogenic locus notch homolog protein 2 (Homo sapiens) (UniProt Q04721). Briefly: small molecules binding Notch2 protein – biochemical, small-molecule microarray, 635 nm fluorescence, stem cell growth factors, primary screen (AID 1073). To be noted: higher = more signal.
Experiment [6] deals with Pro-neuregulin-1, membrane-bound isoform (Homo sapiens) (UniProt Q02297). Briefly: small molecules binding neuregulin-1 protein – biochemical, small-molecule microarray, fluorescence 635/667, psychiatric disease protein project, primary screen (AID 1075).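 Note: score combines 667 nm spot fluorescence with signal to noise.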 To be noted: NRG1 binding, 635 nm fluorescence, higher = more signal.
Experiment [7] has as its system Neuregulin-1 EGF-like domain. Briefly: small molecules binding NRG1 EGF domain – biochemical, small-molecule microarray, 635 nm fluorescence, primary screen (AID 1081).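 Note: binding of the protein to compounds printed on small-molecule microarray slides.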 The settings on record: higher = more signal.
A short description of experiment [8]: FRG1 expression reporter modulators in myotubes – cell-based, C2C12 myotubes, firefly/Renilla luciferase, luminescence, FRG1 inhibition for FSHD, primary screen (AID 1084). To be noted: FRG1 promoter luciferase, higher = more signal, called active from +8 up or from −8 down.
Experiment [9] in a line: small molecules captured by biotinylated probe aFST – biochemical, small-molecule microarray, fluorescence 635/667, stem cell growth factor project, primary screen (AID 1086).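 Note: score merges 667 nm fluorescence with signal-to-noise of each printed compound spot.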 The settings on record: higher = more signal.
The nature of experiment [10]: binders of probe aHhip on microarray, primary screen, stem cell growth factor project, biochemical, small-molecule microarray, fluorescence 635/667 (AID 1087).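 Note: score merges spot fluorescence at 667nm with spot signal to noise ratio.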 To be noted: higher = more signal.
Experiment [11] has as its system PRMT1 (protein arginine N-methyltransferase 1). Description: small molecules binding arginine methyltransferase PRMT1 – biochemical, small-molecule microarray, 635 nm fluorescence, primary screen (AID 1088).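 Note: binding of Prmt1 protein to compounds spotted on small-molecule microarray slides.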 The settings on record: higher = more signal.
Experiment [12] in a line: growth effects on S. cerevisiae YJM789 – YJM789 clinical isolate, OD600, 24 h, basal, primary screen (AID 1089).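 Note: growth of clinical yeast isolate S. cerevisiae YJM 789 seeded 1000 cells per well; test concentration not given here.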 To be noted: higher = more signal, called active from +8 up or from −8 down.
Experiment [13] can be described thus: S. pombe growth modifiers, basal conditions – strain 972, OD600, 24 h, no modulator, primary screen (AID 1090).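 Note: basal condition with compound alone and no growth modifier present; test concentration not given here.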 To be noted: S. pombe 972 growth, higher = more signal, called active from +8 up or from −8 down.
Experiment [14] is described as follows: budding yeast growth modifiers under rapamycin – strain BY4716, OD600, 96 h, primary screen (AID 1091). Note: test concentration not given here. To be noted: S. cerevisiae BY4716 + rapamycin, higher = more signal, called active from +8 up or from −8 down.
For experiment [15], the target named is Torsin-1A-interacting protein 2 (Homo sapiens) (UniProt Q8NFQ8). Briefly: small molecules binding lysate-expressed LULL1 – cell lysate, human LULL1 lysate, 635/667 nm fluorescence, primary screen (AID 1092).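 Note: score merges per-feature 667 nm fluorescence with signal-to-noise.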 The settings on record: small-molecule microarray, hLULL1 lysate binding, 635 nm fluorescence; higher = more signal.
Experiment [16] in a line: optical density change of DRC41 E. coli – strain DRC41, OD650, 24 h, E. coli filamentation project, primary screen (AID 1093).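 Note: MC1000 strain lacking acrAB efflux and sulA so SOS filamentation is blocked; test concentration not given here.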 The settings on record: E. coli DRC41 growth, higher = more signal, called active from +8 up or from −8 down.
Experiment [17] in a line: probe aLefty2 binding to arrayed compounds – biochemical, biotinylated probe, 635/667 nm fluorescence, primary screen (AID 1094).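 Note: score merges spot fluorescence near 667 nm with spot signal-to-noise ratio.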 To be noted: small-molecule microarray, higher = more signal.
The test system of experiment [18] is Noggin (protein binding on small-molecule microarray). Briefly: small molecules binding Noggin protein – biochemical, 635/667 nm fluorescence, primary screen (AID 1095).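 Note: score merges 667 nm feature fluorescence with signal to noise over triplicate slides.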 The settings on record: 635 nm fluorescence, higher = more signal.
The target in experiment [19] is Neurogenic locus notch homolog protein 3 (Homo sapiens) (UniProt Q9UM47). Description: small molecules binding NOTCH3 protein – biochemical, 635/667 nm fluorescence, primary screen (AID 1096). To be noted: small-molecule microarray, 635 nm fluorescence, higher = more signal.
Sequence of Neurogenic locus notch homolog protein 3 (Homo sapiens) (Q9UM47 whole entry, looked up): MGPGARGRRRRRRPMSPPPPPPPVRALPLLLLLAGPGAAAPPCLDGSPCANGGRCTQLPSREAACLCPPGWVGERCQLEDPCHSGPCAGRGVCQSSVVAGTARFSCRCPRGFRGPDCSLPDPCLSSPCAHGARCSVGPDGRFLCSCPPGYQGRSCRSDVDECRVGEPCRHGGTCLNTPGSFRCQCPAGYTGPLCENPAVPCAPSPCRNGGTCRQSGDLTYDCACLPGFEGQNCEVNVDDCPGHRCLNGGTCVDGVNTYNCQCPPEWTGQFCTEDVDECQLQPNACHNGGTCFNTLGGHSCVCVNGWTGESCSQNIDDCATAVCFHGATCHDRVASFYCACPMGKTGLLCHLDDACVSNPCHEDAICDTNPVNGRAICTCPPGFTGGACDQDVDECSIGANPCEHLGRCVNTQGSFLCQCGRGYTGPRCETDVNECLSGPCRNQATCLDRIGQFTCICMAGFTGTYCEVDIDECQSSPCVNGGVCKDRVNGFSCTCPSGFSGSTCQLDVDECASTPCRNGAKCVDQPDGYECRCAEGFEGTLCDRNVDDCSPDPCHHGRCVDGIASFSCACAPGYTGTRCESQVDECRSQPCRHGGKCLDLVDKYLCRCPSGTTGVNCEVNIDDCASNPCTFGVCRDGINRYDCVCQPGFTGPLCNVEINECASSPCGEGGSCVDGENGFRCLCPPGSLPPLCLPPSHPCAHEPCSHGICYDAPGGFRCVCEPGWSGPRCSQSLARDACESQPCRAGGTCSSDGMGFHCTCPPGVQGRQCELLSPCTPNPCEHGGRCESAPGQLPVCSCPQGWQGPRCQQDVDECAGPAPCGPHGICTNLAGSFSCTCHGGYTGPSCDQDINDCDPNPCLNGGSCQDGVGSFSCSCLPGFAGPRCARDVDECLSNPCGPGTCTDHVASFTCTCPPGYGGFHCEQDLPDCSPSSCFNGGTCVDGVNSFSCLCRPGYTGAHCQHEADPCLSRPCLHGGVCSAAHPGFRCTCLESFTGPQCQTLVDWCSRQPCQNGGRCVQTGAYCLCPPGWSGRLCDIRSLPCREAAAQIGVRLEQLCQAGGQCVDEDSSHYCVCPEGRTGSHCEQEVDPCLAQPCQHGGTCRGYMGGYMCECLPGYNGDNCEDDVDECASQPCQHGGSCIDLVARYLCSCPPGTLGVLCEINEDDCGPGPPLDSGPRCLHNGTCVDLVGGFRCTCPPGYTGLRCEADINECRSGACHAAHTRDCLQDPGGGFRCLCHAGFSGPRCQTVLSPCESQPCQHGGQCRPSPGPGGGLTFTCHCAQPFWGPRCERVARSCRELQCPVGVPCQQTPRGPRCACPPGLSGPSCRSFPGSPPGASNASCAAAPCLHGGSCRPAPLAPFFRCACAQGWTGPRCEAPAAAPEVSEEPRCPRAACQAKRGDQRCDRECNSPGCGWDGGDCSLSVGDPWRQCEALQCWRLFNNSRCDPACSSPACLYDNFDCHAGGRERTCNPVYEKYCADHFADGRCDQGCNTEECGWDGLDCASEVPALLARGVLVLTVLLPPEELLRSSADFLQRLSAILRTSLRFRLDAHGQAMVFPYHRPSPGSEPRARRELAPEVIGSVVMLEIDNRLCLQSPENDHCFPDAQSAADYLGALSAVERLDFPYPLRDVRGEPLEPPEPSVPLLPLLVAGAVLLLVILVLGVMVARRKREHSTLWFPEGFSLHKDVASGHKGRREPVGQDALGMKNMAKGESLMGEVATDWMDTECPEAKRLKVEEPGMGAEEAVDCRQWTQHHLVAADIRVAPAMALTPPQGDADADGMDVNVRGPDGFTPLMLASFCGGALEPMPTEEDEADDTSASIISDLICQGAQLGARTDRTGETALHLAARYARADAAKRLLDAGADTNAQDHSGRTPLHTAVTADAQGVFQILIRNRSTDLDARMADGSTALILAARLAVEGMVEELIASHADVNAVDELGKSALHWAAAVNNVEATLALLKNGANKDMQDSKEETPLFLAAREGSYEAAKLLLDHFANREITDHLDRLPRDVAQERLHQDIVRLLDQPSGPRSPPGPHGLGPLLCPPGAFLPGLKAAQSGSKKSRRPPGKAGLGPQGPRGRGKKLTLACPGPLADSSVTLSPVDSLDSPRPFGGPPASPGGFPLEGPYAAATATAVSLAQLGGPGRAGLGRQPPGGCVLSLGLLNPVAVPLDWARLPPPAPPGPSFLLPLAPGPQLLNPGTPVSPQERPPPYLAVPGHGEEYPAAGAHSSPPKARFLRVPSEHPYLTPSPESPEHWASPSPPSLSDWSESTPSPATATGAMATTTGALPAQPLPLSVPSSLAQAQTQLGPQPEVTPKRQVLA
The nature of experiment [20]: probe aEGFR binding to arrayed compounds – biochemical, biotinylated probe, 635/667 nm fluorescence, primary screen (AID 1097).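 Note: probe is a biotinylated anti-EGFR antibody binding compounds printed on slides; score combines fluorescence near 667 nm and signal to noise of each spot.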 To be noted: small-molecule microarray, higher = more signal.

From PubChem BioAssay come the findings set out here.

Activity calls are given as the source filed them.

Sequence of Neurogenic locus notch homolog protein 2 (Homo sapiens) (Q04721 whole entry, looked up, canonical isoform): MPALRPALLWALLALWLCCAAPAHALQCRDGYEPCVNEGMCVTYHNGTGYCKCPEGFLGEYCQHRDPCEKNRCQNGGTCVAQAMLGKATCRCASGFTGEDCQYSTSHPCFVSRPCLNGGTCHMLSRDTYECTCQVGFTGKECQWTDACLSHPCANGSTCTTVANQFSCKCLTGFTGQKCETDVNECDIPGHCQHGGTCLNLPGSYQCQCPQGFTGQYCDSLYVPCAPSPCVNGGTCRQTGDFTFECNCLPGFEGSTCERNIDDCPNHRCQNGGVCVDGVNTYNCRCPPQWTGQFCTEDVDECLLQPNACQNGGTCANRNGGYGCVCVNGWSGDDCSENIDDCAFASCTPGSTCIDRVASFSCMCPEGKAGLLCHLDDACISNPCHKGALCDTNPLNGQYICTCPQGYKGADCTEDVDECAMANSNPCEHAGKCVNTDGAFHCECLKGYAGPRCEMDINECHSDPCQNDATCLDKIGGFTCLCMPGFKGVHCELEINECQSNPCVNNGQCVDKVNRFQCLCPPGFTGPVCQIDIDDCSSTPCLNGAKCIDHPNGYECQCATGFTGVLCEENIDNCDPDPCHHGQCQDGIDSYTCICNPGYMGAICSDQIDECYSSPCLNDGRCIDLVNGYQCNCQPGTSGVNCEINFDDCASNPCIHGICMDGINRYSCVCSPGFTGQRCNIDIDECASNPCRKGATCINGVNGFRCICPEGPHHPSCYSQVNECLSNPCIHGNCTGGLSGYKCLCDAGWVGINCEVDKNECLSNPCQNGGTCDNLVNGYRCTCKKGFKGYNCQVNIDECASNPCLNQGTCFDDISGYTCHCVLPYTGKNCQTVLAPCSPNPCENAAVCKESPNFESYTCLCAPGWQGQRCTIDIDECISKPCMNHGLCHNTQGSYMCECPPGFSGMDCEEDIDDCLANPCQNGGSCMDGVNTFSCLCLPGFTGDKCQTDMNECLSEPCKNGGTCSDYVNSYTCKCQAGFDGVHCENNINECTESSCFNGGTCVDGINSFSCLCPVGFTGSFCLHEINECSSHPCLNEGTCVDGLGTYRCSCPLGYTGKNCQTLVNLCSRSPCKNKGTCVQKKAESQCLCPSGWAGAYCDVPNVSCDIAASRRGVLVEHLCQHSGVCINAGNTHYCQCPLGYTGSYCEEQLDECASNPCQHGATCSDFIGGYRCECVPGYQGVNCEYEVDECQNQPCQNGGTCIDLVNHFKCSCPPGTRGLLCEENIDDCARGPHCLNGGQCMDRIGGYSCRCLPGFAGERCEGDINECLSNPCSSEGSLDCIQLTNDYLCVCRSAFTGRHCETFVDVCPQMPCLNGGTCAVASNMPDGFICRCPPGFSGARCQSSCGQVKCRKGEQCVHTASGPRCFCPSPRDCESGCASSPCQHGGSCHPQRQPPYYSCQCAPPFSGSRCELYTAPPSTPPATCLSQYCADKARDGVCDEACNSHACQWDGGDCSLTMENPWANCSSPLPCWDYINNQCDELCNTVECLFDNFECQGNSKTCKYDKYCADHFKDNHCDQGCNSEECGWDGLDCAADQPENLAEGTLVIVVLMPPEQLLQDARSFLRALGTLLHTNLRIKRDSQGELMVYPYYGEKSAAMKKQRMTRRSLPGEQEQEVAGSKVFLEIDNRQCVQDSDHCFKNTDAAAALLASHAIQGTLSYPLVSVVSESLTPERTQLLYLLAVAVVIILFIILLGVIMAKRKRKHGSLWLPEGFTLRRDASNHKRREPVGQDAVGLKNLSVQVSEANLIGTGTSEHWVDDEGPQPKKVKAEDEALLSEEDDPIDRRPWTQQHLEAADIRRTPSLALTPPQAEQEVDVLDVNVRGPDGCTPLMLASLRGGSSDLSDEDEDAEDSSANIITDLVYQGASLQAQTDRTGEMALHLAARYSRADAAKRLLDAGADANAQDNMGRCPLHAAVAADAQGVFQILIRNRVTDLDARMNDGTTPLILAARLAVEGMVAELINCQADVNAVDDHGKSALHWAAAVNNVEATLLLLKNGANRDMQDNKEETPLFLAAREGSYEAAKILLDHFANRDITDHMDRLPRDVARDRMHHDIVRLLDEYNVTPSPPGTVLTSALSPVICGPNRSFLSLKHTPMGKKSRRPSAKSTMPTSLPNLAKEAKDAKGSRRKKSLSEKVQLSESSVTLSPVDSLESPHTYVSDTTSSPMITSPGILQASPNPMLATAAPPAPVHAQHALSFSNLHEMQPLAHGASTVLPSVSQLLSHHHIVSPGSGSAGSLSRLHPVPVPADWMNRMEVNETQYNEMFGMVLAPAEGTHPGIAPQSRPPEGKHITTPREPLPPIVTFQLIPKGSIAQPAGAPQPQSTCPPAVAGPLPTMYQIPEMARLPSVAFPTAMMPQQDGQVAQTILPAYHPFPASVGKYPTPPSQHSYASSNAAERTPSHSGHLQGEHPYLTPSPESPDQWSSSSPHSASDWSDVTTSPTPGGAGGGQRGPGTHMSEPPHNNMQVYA

For the compound `COCCCNC(=O)[C@@]1(CCC(=O)OC(C)(C)C)N=C(c2ccc(OCCCO)cc2)O[C@H]1c1ccccc1CN=[N+]=[N-]`, the composite z-score was -0.073 in experiment [1]; -0.158 in [2]; -0.0724 in experiment [3]; 0.527 in experiment [4]; 1.67 in experiment [5]; 1.59 in experiment [6]. Besides, the composite z-score in experiment [7] came to 1.27; in experiment [9] it was 1.53; in experiment [10], 0.238; in experiment [11], 1.26; in experiment [15] it was 3.74; in experiment [17] it was 0.194. The composite z-score in [18] is 0.624; in experiment [19], 1.06; in experiment [20], 0.305. The z-score in experiment [8] was 2.42 (inactive); in experiment [12], -0.187 (inactive); in experiment [13] it was -0.738 (inactive); in experiment [14] it was -0.363 (inactive); in experiment [16], 0.316 (inactive).

Take `C=C[C@H](C)[C@@H](O)c1ccc(O)c2ccccc12`: the composite z-score is -0.161 in experiment [1]; -0.0359 in [2]; 0.126 in experiment [3]; -0.749 in experiment [4]; -1 in experiment [5]; -0.329 in [6]. Also, the composite z-score in experiment [7] is -0.158; in experiment [9], -1.03; in experiment [10], 0.0274; in [11], -0.169; in experiment [15] it was 0.853; in experiment [17], -0.254. Further, the values for the composite z-score in experiment [18], in experiment [19] and in experiment [20] were -0.0597, -0.0004 and -0.322, respectively. In addition, the z-score in [8] is -0.202 (inactive); in [12], -0.968 (inactive); in [13] it was -13.3 (active); in experiment [14], 4.25 (inactive); in experiment [16], 0.149 (inactive).

`Cc1ccc(S[C@]2(C(=O)NCC(C)C)CC(=O)N(Cc3ccccc3)[C@@H]2c2ccc(CO)cc2I)cc1`: the composite z-score in experiment [1] is -0.0472; in experiment [2], 0.0315; in experiment [3] it was 0.0664; in experiment [4] it was 0.161; in experiment [5] it was 0.533; in experiment [6] it was 0.892. Besides, the composite z-score in [7] was 1.27; in experiment [9] it was -0.325; in experiment [10], -0.0427; in [11], 1.3; in experiment [15], 2.55; in [17], 0.124. Besides, the values for the composite z-score in experiment [18], in experiment [19] and in experiment [20] were 0.8, 0.905 and 0.0537, respectively. Moreover, the z-score in [8] was -2.06 (inactive); in experiment [12] it was -1.29 (inactive); in experiment [13], -0.927 (inactive); in [14], 1.66 (inactive); in [16], 0.0384 (inactive).

Turning to `CCN(CC)c1ccc(N2CC=CC34O[C@@H]5C=CCCOC(=O)C5[C@H]3C(=O)N(CCCCCO)[C@@H]4C2=O)cc1` (stereo not given in full), the composite z-score in [1] was 0.373; in experiment [2] it was 2.13; in [3], -0.116; in [4], -0.851; in experiment [5], -0.788; in experiment [6] it was 1.78. The composite z-score in experiment [7] is 1.01; in experiment [9], 0.37; in [10], -0.226; in experiment [11], -0.203; in experiment [15] it was 0.965; in experiment [17] it was -0.126. For the same compound, the figures for the composite z-score in experiment [18], in experiment [19] and in [20] were -0.514, -0.272 and -0.168, respectively. Also, the z-score is -0.736 (inactive) in experiment [8]; -0.847 (inactive) in experiment [12]; -1.3 (inactive) in experiment [13]; -0.818 (inactive) in experiment [14]; 2.85 (inactive) in experiment [16].

As for `N#Cc1ccc(NN2C(C(O)c3ccc([N+](=O)[O-])cc3)C=CC3C(=O)N(c4ccccc4)C(=O)C32)cc1` (stereo not given), the composite z-score in experiment [1] is 0.298; in experiment [2], -0.0479; in experiment [3], 0.11; in experiment [4] it was 0.921; in [5], 1.59; in experiment [6], 1.66. In addition, the composite z-score in experiment [7] is 1.35; in experiment [9] it was 0.899; in experiment [10], -0.287; in experiment [11] it was 0.698; in experiment [15], 3.29; in experiment [17], 0.0478. Besides, the figures for the composite z-score in experiment [18], in experiment [19] and in experiment [20] were -0.299, 1.06 and 0.0478, respectively. The z-score is 0.536 (inactive) in experiment [8]; -0.0094 (inactive) in [12]; 1.2 (inactive) in [13]; 1.39 (inactive) in [14]; -1.75 (inactive) in [16].

Consider `O=C1O[C@H](c2ccccc2)[C@H](c2ccccc2)N2[C@H]1[C@@H](C(=O)N1CCN(c3ncccn3)CC1)[C@]1(C(=O)Nc3ccccc31)[C@H]2c1ccc(OCCO)cc1`, for which the composite z-score in [1] is -0.371; in [2], 0.0417; in experiment [3], -0.106; in experiment [4] it was 0.309; in experiment [5], 1.18; in experiment [6], 0.0248. In addition, the composite z-score in experiment [7] is 1.31; in [9], 0.348; in experiment [10], 0.34; in experiment [11], 1.56; in experiment [15], 2.35; in [17] it was -0.037. Also, the composite z-score in experiment [18] is 1.88; in [19] it was 1.1; in [20] it was -0.0763. Moreover, the z-score was 1.03 (inactive) in experiment [8]; 2.72 (inactive) in experiment [12]; 0.573 (inactive) in [13]; 4.75 (inactive) in [14]; 2.9 (inactive) in experiment [16].
